The source of these data is the supplement of paper PMC6331611.

“And” between values parts separate entries of the source, which are not always exact repeats. Equal entries are not always repeated. ± gives the standard deviation of the averaged measurements. Whole data set: some 1,600 compounds, median “normalized intracellular growth (luminescence, IQM-normalized) in RAW264.7 macrophages” near 1, cut for the lowest 2% near 0.43. The list comes from a sample in which the lowest values are over-represented; it also holds similar structures and randomly drawn compounds.

The subject of the experiment is Salmonella enterica serovar Typhimurium SL1344. The experiment is described as follows: normalized intracellular growth (luminescence, IQM-normalized) in RAW264.7 macrophages (fraction of plate interquartile mean); higher = more bacterial growth (less inhibition). Conditions: 10 µM.

`N=C(NCCCCCCNC(=N)NC(=N)Nc1ccc(Cl)cc1)NC(=N)Nc1ccc(Cl)cc1`: the normalized intracellular growth is, setting by setting: (time point: T3 (3 h)) 0.912 ± 0.078; (time point: Tfinal (~6 h)) 1.15 ± 0.014.
For `CN(C)c1cc(NC(=O)CNC(C)(C)C)c(O)c2c1C[C@H]1C[C@H]3[C@H](N(C)C)C(O)=C(C(N)=O)C(=O)[C@@]3(O)C(O)=C1C2=O`, the normalized intracellular growth is, setting by setting: (time point: T3 (3 h)) 1.01 ± 0.05; (time point: Tfinal (~6 h)) 1.02 ± 0.18.
Regarding `NCCC[C@H](N)C(=O)O`, the normalized intracellular growth is, setting by setting: (time point: T3 (3 h)) 0.972 ± 0.048; (time point: Tfinal (~6 h)) 0.966 ± 0.13.
In the same order, the values of `CC(=O)[C@@]1(O)CC[C@H]2[C@@H]3C=C(Cl)C4=CC(=O)[C@@H]5C[C@@H]5[C@]4(C)[C@H]3CC[C@@]21C` are 1.06 ± 0.049 and 0.762 ± 0.26.
The corresponding values for `C=NC(C(=O)NC1C(=O)N2C1SC(C)(C)C2C(=O)O)c1ccccc1` (centres undefined) are 0.959 ± 0.021 and 1.04 ± 0.011.
The corresponding values for `CN(Cc1cnc2nc(N)nc(N)c2n1)c1ccc(C(=O)NC(CCC(=O)O)C(=O)O)cc1` (racemic) are 1.05 ± 0.046 and 0.825 ± 0.024.
For `CC[C@H]1OC(=O)[C@H](C)[C@@H](O[C@H]2C[C@@](C)(OC)[C@@H](O)[C@H](C)O2)[C@H](C)[C@@H](O[C@@H]2O[C@H](C)C[C@H](N(C)C)[C@H]2O)[C@](C)(O)C[C@@H](C)C(=O)[C@H](C)[C@@H](O)[C@]1(C)O`, the normalized intracellular growth was 0.964 and 0.725 (time point: T3 (3 h)); 0.913 and 0.963 (time point: Tfinal (~6 h)).
Take `CCN[C@@H]1C[C@H](N)[C@@H](O[C@H]2OC(CN)=CC[C@H]2N)[C@H](O)[C@H]1O[C@H]1OC[C@](C)(O)[C@H](NC)[C@H]1O`: the normalized intracellular growth is, setting by setting: (time point: T3 (3 h)) 0.986 ± 0.033; (time point: Tfinal (~6 h)) 0.632 ± 0.25.
In the same order, the values of `C[C@]12C=CC(=O)C=C1CC[C@@H]1[C@@H]2[C@@H](O)C[C@@]2(C)[C@H]1CC[C@]2(O)C(=O)CO` are 0.8 ± 0.15 and 0.888 ± 0.078.
The corresponding values for `O=c1[nH]c(=O)c2ccccc2o1` are 0.963 ± 0.026 and 1.02 ± 0.078.
In the same order, the values of `O=c1[nH]cc(F)c(=O)[nH]1` are 0.731 ± 0.089 and 0.153 ± 0.006.
For `O=C1C2CC3CC1CC(O)(C3)C2`, the normalized intracellular growth by setting is: (time point: T3 (3 h)) 1 ± 0.017; (time point: Tfinal (~6 h)) 1.06 ± 0.065.
For the compound `CCCCC(CC)CCC(CC(C)C)OS(=O)(=O)O` (centres undefined), the normalized intracellular growth is, setting by setting: (time point: T3 (3 h)) 1.03 ± 0.031; (time point: Tfinal (~6 h)) 1.1 ± 0.03.
The corresponding values for `NCCNCCNCCN` are 0.972 ± 0.044 and 1.2 ± 0.037.
On to `CCN(CC)CCNC(=O)c1ccc(NC(C)=O)cc1`, for which the normalized intracellular growth is, setting by setting: (time point: T3 (3 h)) 1.03 ± 0.065; (time point: Tfinal (~6 h)) 1 ± 0.12.
The corresponding values for `CC(C)(O/N=C(\C(=O)N[C@@H]1C(=O)N2C(C(=O)[O-])=C(C[n+]3ccccc3)CS[C@H]12)c1csc(N)n1)C(=O)O` are 0.997 ± 0.078 and 0.806 ± 0.12.
The corresponding values for `NC[C@H]1O[C@H](O[C@H]2[C@H](O)[C@@H](O[C@H]3O[C@H](CO)[C@@H](O)[C@H](N)[C@H]3O)[C@H](N)C[C@@H]2N)[C@H](N)[C@@H](O)[C@@H]1O` are 0.81 ± 0.012 and 0.554 ± 0.025.
The corresponding values for `C[C@H]1C[C@@H]2[C@H]([C@@H](O)C[C@@]3(C)[C@H]2CC[C@]3(O)C(=O)CO)[C@@]2(C)C=CC(=O)C=C12` are 1.07 ± 0.02 and 0.417 ± 0.054.
As for `CCCCC(CC)COc1ccc(-c2nc(-c3ccc(OC)cc3)nc(-c3ccc(OCC(CC)CCCC)cc3O)n2)c(O)c1` (centres undefined), the normalized intracellular growth is, setting by setting: (time point: T3 (3 h)) 1.02 ± 0.065; (time point: Tfinal (~6 h)) 1.1 ± 0.17.
The corresponding values for `O=C(c1cccnc1)N1CCOCC1` are 1.01 ± 0.09 and 0.728 ± 0.18.
Consider `NC(=O)NC(=O)Cc1ccccc1`, for which the normalized intracellular growth runs as follows: (time point: T3 (3 h)) 0.993 ± 0.021; (time point: Tfinal (~6 h)) 0.979 ± 0.038.
In the same order, the values of `O=c1[nH]c(=O)n([C@H]2C[C@H](O)[C@@H](CO)O2)cc1I` are 1.005 ± 0.0041 and 1.01 ± 0.2.
The corresponding values for `NS(=O)(=O)c1ccc(C(=O)O)cc1` are 1.006 ± 0.0098 and 0.964 ± 0.076.
Regarding `CN1CC(=O)N2[C@H](c3ccc4c(c3)OCO4)c3[nH]c4ccccc4c3C[C@@H]2C1=O`, the normalized intracellular growth by setting is: (time point: T3 (3 h)) 1.06 ± 0.072; (time point: Tfinal (~6 h)) 0.783 ± 0.27.
In the case of `CC(=O)OCC(=O)[C@@]1(O)[C@H](OC(C)=O)C[C@H]2[C@@H]3CCC4=CC(=O)C=C[C@]4(C)[C@@]3(F)[C@@H](O)C[C@@]21C`, the normalized intracellular growth by setting is: (time point: T3 (3 h)) 0.823 ± 0.07; (time point: Tfinal (~6 h)) 1.2 ± 0.034.
The corresponding values for `NCCCC(O)(P(=O)(O)O)P(=O)(O)O` are 0.994 ± 0.083 and 1.12 ± 0.14.
The corresponding values for `CC(=O)OCC(=O)[C@@]1(O)CC[C@H]2[C@@H]3CCC4=CC(=O)C=C[C@]4(C)[C@H]3[C@@H](O)C[C@@]21C` are 0.822 ± 0.19 and 0.823 ± 0.06.
For the compound `O=C(O)c1cn(-c2ccc(F)cc2)c2cc(N3CCNCC3)c(F)cc2c1=O`, the normalized intracellular growth is 1.1 ± 0.081 (time point: T3 (3 h)) and 0.00781 ± 0.0016 (time point: Tfinal (~6 h)).
In the same order, the values of `CCCCC(CC)CN=C(N)N=C(N)NCCCCCCNC(N)=NC(N)=NCC(CC)CCCC` (centres undefined) are 0.994 ± 0.063 and 1.1 ± 0.035.
In the same order, the values of `CCCCC(CC)COC(=O)CC(C(=O)OCC(CC)CCCC)S(=O)(=O)O` (centres undefined) are 0.943 ± 0.069 and 0.958 ± 0.027.
In the same order, the values of `CN1CC(=O)NC1=N` are 1.03 ± 0.02 and 1.1 ± 0.1.
In the case of `C[C@H]1[C@H](OC(=O)CCC(=O)O)O[C@@H]2O[C@@]3(C)CC[C@H]4[C@H](C)CC[C@@H]1[C@@]24OO3`, the normalized intracellular growth amounted to 0.899 ± 0.045 (time point: T3 (3 h)) and 0.869 ± 0.028 (time point: Tfinal (~6 h)).
In the same order, the values of `CC[C@H]1OC(=O)[C@H](C)[C@@H](O[C@H]2C[C@@](C)(OC)[C@@H](O)[C@H](C)O2)[C@H](C)[C@@H](O[C@@H]2O[C@H](C)C[C@H](N(C)C)[C@H]2O)[C@](C)(O)C[C@@H](C)CN(C)[C@H](C)[C@@H](O)[C@]1(C)O` are 1.05 ± 0.039 and 0.00697 ± 0.00054.
In the case of `C=C1CC[C@H](O)C/C1=C/C=C1\CCC[C@]2(C)[C@@H]([C@H](C)/C=C/[C@H](C)C(C)C)CC[C@@H]12`, the normalized intracellular growth reads like this: (time point: T3 (3 h)) 1.04 ± 0.059; (time point: Tfinal (~6 h)) 1.2 ± 0.086.
On to `OCc1ccccn1`, for which the normalized intracellular growth stood at 1.02 ± 0.06 (time point: T3 (3 h)) and 0.892 ± 0.1 (time point: Tfinal (~6 h)).
The corresponding values for `O=C(O)c1cn(C2CC2)c2cc(N3CCNCC3)c(F)cc2c1=O` are 1.14 ± 0.019 and 0.0127 ± 0.00088.
For `CCC(=O)O[C@H]1[C@H](O[C@@H]2[C@@H](C)[C@H](O[C@H]3C[C@@](C)(OC)[C@@H](O)[C@H](C)O3)[C@@H](C)C(=O)O[C@H](CC)[C@@](C)(O)[C@H](O)[C@@H](C)C(=O)[C@H](C)C[C@@]2(C)O)O[C@H](C)C[C@@H]1N(C)C`, the normalized intracellular growth runs as follows: (time point: T3 (3 h)) 0.792 ± 0.092; (time point: Tfinal (~6 h)) 0.901 ± 0.065.
The corresponding values for `Nc1ccc(S(N)(=O)=O)cc1` are 0.9673 ± 0.006 and 1.07 ± 0.1.
In the same order, the values of `FC(F)(F)C(Cl)Br` (centres undefined) are 1 ± 0.049 and 1.08 ± 0.18.
The corresponding values for `Cc1oc(=O)oc1CN1CCN(c2cc3c(cc2F)c(=O)c(C(=O)O)c2n3C(C)S2)CC1` (centres undefined) are 1.14 ± 0.069 and 0.0187 ± 0.0013.
On to `Cc1nccnc1N1CCCCC1`, for which the normalized intracellular growth came to 1.09 ± 0.057 (time point: T3 (3 h)) and 0.933 ± 0.023 (time point: Tfinal (~6 h)).
The corresponding values for `CC1(C)OC(=O)C(OCC2CC2)=C1c1ccc(S(C)(=O)=O)cc1` are 1.15 ± 0.017 and 1.2 ± 0.13.
